Results as given in the supplement of paper PMC7411054.
Counter-ions that a name gives are not always drawn.

Tests used:
Conditions in all cases: treatment time: 24 h
[1] = system: A549-ACTB-RAB5A; assay: lowest phenotypically active concentration; higher = less potent
Procedure, shortened: (§1)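 After 24 h at 0.3, 1, 3 or 9 µM, with four wells per treatment, fifteen gene-edited A549, HepG2 and WPMY1 reporter lines carrying BFP, GFP and RFP/FusionRed were imaged live. Each well's live-cell features were expressed relative to solvent control wells. Deviation required ≥3 of 4 wells past the 95th percentile of control Euclidean distances, and reproducibility a median replicate Pearson correlation over the 95th percentile of non-replicates. Phenotypic activity rested on both.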

[2] = system: WPMY1-ACTB-RAB5A; assay: as above
Procedure, shortened: as §1

[3] = system: WPMY1-GM130-SQSTM1; assay: as above
Procedure, shortened: as §1

[4] = system: A549-ACTB-RAB5A; assay: phenotypically active (imaging signature differs from DMSO and reproducible) at any of 0.3-9 uM (binary (1 = active, 0 = inactive)); higher = active
Procedure, shortened: as §1

[5] = system: A549-CANX-COX4; assay: as above
Procedure, shortened: as §1

[6] = system: A549-GM130-SQSTM1; assay: as above
Procedure, shortened: as §1

[7] = system: A549-TP53BP1-CLTA; assay: as above
Procedure, shortened: as §1

[8] = system: A549-TUBA1B-RELA; assay: as above
Procedure, shortened: as §1

[9] = system: HepG2-ACTB-RAB5A; assay: as above
Procedure, shortened: as §1

[10] = system: HepG2-CANX-COX4; assay: as above
Procedure, shortened: as §1

[11] = system: HepG2-GM130-SQSTM1; assay: as above
Procedure, shortened: as §1

[12] = system: HepG2-TP53BP1-CLTA; assay: as above
Procedure, shortened: as §1

[13] = system: HepG2-TUBA1B-RELA; assay: as above
Procedure, shortened: as §1

[14] = system: WPMY1-ACTB-RAB5A; assay: as above
Procedure, shortened: as §1

[15] = system: WPMY1-CANX-COX4; assay: as above
Procedure, shortened: as §1

[16] = system: WPMY1-GM130-SQSTM1; assay: as above
Procedure, shortened: as §1

[17] = system: WPMY1-TP53BP1-CLTA; assay: as above
Procedure, shortened: as §1

[18] = system: WPMY1-TUBA1B-RELA; assay: as above
Procedure, shortened: as §1

[19] = system: A549-GM130-SQSTM1; assay: lowest phenotypically active concentration; higher = less potent
Procedure, shortened: as §1

[20] = system: WPMY1-CANX-COX4; assay: as above
Procedure, shortened: as §1

| SMILES | lowest phenotypically active concentration [1] [µM] | lowest phenotypically active concentration [2] [µM] | lowest phenotypically active concentration [3] [µM] | phenotypically active [4] | phenotypically active [5] | phenotypically active [6] | phenotypically active [7] | phenotypically active [8] | phenotypically active [9] | phenotypically active [10] | phenotypically active [11] | phenotypically active [12] | phenotypically active [13] | phenotypically active [14] | phenotypically active [15] | phenotypically active [16] | phenotypically active [17] | phenotypically active [18] | lowest phenotypically active concentration [19] [µM] | lowest phenotypically active concentration [20] [µM] |
| --- | --- | --- | --- | --- | --- | --- | --- | --- | --- | --- | --- | --- | --- | --- | --- | --- | --- | --- | --- | --- |
| COc1ccc(CCc2nc3cc(-c4c(C)noc4C)ccc3n2C[C@H](C)N2CCOCC2)cc1Cl | 3 | 9 | 9 | 1 (active) | 0 (inactive) | 0 (inactive) | 0 (inactive) | 0 (inactive) | 1 (active) | 1 (active) | 1 (active) | 1 (active) | 1 (active) | 1 (active) | 0 (inactive) | 1 (active) | 0 (inactive) | 1 (active) |  |  |
| Cn1c(=O)c2nc[nH]c2n(C)c1=O [theophylline] |  |  |  | 0 (inactive) | 0 (inactive) | 1 (active) | 0 (inactive) | 0 (inactive) | 0 (inactive) | 0 (inactive) | 0 (inactive) | 0 (inactive) | 0 (inactive) | 0 (inactive) | 0 (inactive) | 0 (inactive) | 0 (inactive) | 0 (inactive) | 9 |  |
| Cc1cccc(C)c1OCC(C)N (configuration not stated) [mexiletine] |  |  | ≤ 0.3 | 0 (inactive) | 1 (active) | 0 (inactive) | 1 (active) | 0 (inactive) | 1 (active) | 0 (inactive) | 0 (inactive) | 0 (inactive) | 0 (inactive) | 0 (inactive) | 0 (inactive) | 1 (active) | 0 (inactive) | 0 (inactive) |  |  |
| O=C1NCCCc2c1oc1ccc(O)cc21 | 9 | 9 | 9 | 1 (active) | 0 (inactive) | 0 (inactive) | 0 (inactive) | 0 (inactive) | 0 (inactive) | 1 (active) | 0 (inactive) | 0 (inactive) | 1 (active) | 1 (active) | 0 (inactive) | 1 (active) | 0 (inactive) | 1 (active) |  |  |
| CC(=O)N1CCN(c2ccc(OC[C@H]3CO[C@](Cn4ccnc4)(c4ccc(Cl)cc4Cl)O3)cc2)CC1 [Ketoconazole] | 9 |  | 9 | 1 (active) | 0 (inactive) | 0 (inactive) | 0 (inactive) | 0 (inactive) | 0 (inactive) | 0 (inactive) | 0 (inactive) | 0 (inactive) | 0 (inactive) | 0 (inactive) | 0 (inactive) | 1 (active) | 0 (inactive) | 0 (inactive) |  |  |
| CC(=O)C1=C(O)[C@]2(C)C(=CC1=O)Oc1c(C(C)=O)c(O)c(C)c(O)c12 [(+)-Usnic acid] |  |  |  | 0 (inactive) | 0 (inactive) | 1 (active) | 0 (inactive) | 0 (inactive) | 0 (inactive) | 0 (inactive) | 0 (inactive) | 0 (inactive) | 0 (inactive) | 0 (inactive) | 0 (inactive) | 0 (inactive) | 0 (inactive) | 0 (inactive) | 9 |  |
| CC(C)c1ccc(-c2cc(=O)c3ccccc3o2)cc1 | 9 |  | 3 | 1 (active) | 0 (inactive) | 0 (inactive) | 0 (inactive) | 0 (inactive) | 0 (inactive) | 0 (inactive) | 0 (inactive) | 0 (inactive) | 0 (inactive) | 0 (inactive) | 0 (inactive) | 1 (active) | 0 (inactive) | 0 (inactive) |  |  |
| N=C1NC(=O)/C(=C\c2ccc(O)cc2)S1 [Mirin] | 9 | 9 |  | 1 (active) | 0 (inactive) | 0 (inactive) | 0 (inactive) | 0 (inactive) | 0 (inactive) | 0 (inactive) | 0 (inactive) | 0 (inactive) | 0 (inactive) | 1 (active) | 0 (inactive) | 0 (inactive) | 0 (inactive) | 0 (inactive) |  |  |
| CC(C)(C)c1ccc(S(=O)(=O)/C=C/C#N)cc1 | 9 |  | 9 | 1 (active) | 0 (inactive) | 0 (inactive) | 0 (inactive) | 0 (inactive) | 0 (inactive) | 0 (inactive) | 1 (active) | 0 (inactive) | 1 (active) | 0 (inactive) | 1 (active) | 1 (active) | 1 (active) | 0 (inactive) |  | 9 |
| Nc1ncnc2c1nc(Br)n2[C@@H]1O[C@@H]2COP(=O)(O)O[C@H]2[C@H]1O [8-Bromo-cAMP, sodium salt] | 9 |  |  | 1 (active) | 0 (inactive) | 0 (inactive) | 0 (inactive) | 0 (inactive) | 0 (inactive) | 0 (inactive) | 0 (inactive) | 0 (inactive) | 0 (inactive) | 0 (inactive) | 1 (active) | 0 (inactive) | 0 (inactive) | 0 (inactive) |  | 9 |
| OCCOCCN1CCN(C2=Nc3ccccc3Sc3ccccc32)CC1 [Quetiapine hemifumarate] |  |  |  | 0 (inactive) | 0 (inactive) | 1 (active) | 0 (inactive) | 0 (inactive) | 0 (inactive) | 0 (inactive) | 0 (inactive) | 0 (inactive) | 0 (inactive) | 0 (inactive) | 0 (inactive) | 0 (inactive) | 0 (inactive) | 0 (inactive) | 9 |  |
| Cc1c[nH]c2ncnc(-c3ccc(NC(=O)N(CCO)c4ccccc4)cc3)c12 | 9 |  |  | 1 (active) | 0 (inactive) | 0 (inactive) | 0 (inactive) | 0 (inactive) | 0 (inactive) | 0 (inactive) | 0 (inactive) | 0 (inactive) | 0 (inactive) | 0 (inactive) | 0 (inactive) | 0 (inactive) | 0 (inactive) | 1 (active) |  |  |
| CCCOc1ccn2c(C(C)=O)cc(-c3ccccc3S(C)(=O)=O)c2c1 |  |  |  | 0 (inactive) | 0 (inactive) | 1 (active) | 0 (inactive) | 0 (inactive) | 0 (inactive) | 0 (inactive) | 0 (inactive) | 0 (inactive) | 0 (inactive) | 0 (inactive) | 0 (inactive) | 0 (inactive) | 0 (inactive) | 0 (inactive) | 9 |  |
| Cn1cc(-c2ccc3nnc(Sc4ccc5ncccc5c4)n3n2)cn1 |  |  | 1 | 0 (inactive) | 1 (active) | 0 (inactive) | 1 (active) | 0 (inactive) | 1 (active) | 0 (inactive) | 0 (inactive) | 0 (inactive) | 0 (inactive) | 0 (inactive) | 0 (inactive) | 1 (active) | 0 (inactive) | 0 (inactive) |  |  |
| COC(=O)C1=CO[C@@H](C)[C@H]2CN3CCc4c([nH]c5ccccc45)[C@@H]3C[C@H]12 [Ajmalicine hydrochloride] |  |  | 3 | 0 (inactive) | 1 (active) | 0 (inactive) | 0 (inactive) | 0 (inactive) | 1 (active) | 1 (active) | 0 (inactive) | 1 (active) | 0 (inactive) | 0 (inactive) | 1 (active) | 1 (active) | 0 (inactive) | 0 (inactive) |  | 9 |
| CC(C)(C(=O)c1cccnc1)c1cccnc1 [metyrapone] |  |  |  | 0 (inactive) | 0 (inactive) | 1 (active) | 0 (inactive) | 0 (inactive) | 0 (inactive) | 0 (inactive) | 0 (inactive) | 0 (inactive) | 0 (inactive) | 0 (inactive) | 0 (inactive) | 0 (inactive) | 0 (inactive) | 0 (inactive) | 9 |  |
| O=C(COc1cccc2c(=O)[nH]ccc12)c1ccccc1 |  |  |  | 0 (inactive) | 0 (inactive) | 1 (active) | 0 (inactive) | 0 (inactive) | 0 (inactive) | 0 (inactive) | 0 (inactive) | 0 (inactive) | 0 (inactive) | 0 (inactive) | 0 (inactive) | 0 (inactive) | 0 (inactive) | 0 (inactive) | 9 |  |
| CC[C@H](Nc1ncnc2[nH]cnc12)c1nc2cccc(F)c2c(=O)n1-c1ccccc1 [idelalisib] | 9 | 9 |  | 1 (active) | 0 (inactive) | 0 (inactive) | 0 (inactive) | 0 (inactive) | 0 (inactive) | 0 (inactive) | 0 (inactive) | 0 (inactive) | 0 (inactive) | 1 (active) | 0 (inactive) | 0 (inactive) | 0 (inactive) | 0 (inactive) |  |  |
| O=c1cc(N2CCOCC2)oc2c(-c3ccccc3)cccc12 |  | 9 | ≤ 0.3 | 0 (inactive) | 0 (inactive) | 1 (active) | 1 (active) | 1 (active) | 1 (active) | 0 (inactive) | 1 (active) | 1 (active) | 1 (active) | 1 (active) | 1 (active) | 1 (active) | 1 (active) | 0 (inactive) | 9 | 9 |
| CC(C)NC[C@H](O)COc1cccc2ccccc12 [(S)-(-)-Propranolol hydrochloride] |  |  |  | 0 (inactive) | 0 (inactive) | 1 (active) | 0 (inactive) | 0 (inactive) | 0 (inactive) | 0 (inactive) | 0 (inactive) | 0 (inactive) | 0 (inactive) | 0 (inactive) | 0 (inactive) | 0 (inactive) | 0 (inactive) | 0 (inactive) | 9 |  |
| Cc1cccc(-c2nn(C(=S)Nc3ccccc3)cc2-c2ccnc3ccccc23)n1 |  | 9 | 9 | 0 (inactive) | 1 (active) | 1 (active) | 0 (inactive) | 1 (active) | 1 (active) | 1 (active) | 1 (active) | 1 (active) | 1 (active) | 1 (active) | 1 (active) | 1 (active) | 1 (active) | 1 (active) | 9 | 9 |
| COc1cc(C)c(/C=C/C(C)=C/C=C/C(C)=C/C(=O)O)c(C)c1C [acitretin] | 9 |  | 9 | 1 (active) | 0 (inactive) | 0 (inactive) | 0 (inactive) | 0 (inactive) | 0 (inactive) | 0 (inactive) | 0 (inactive) | 0 (inactive) | 0 (inactive) | 0 (inactive) | 1 (active) | 1 (active) | 0 (inactive) | 0 (inactive) |  | 9 |
